Assay results reported in PubChem BioAssay (NCI).
About 83,000 compounds went through this panel and 20% of them were active in at least one assay; those are over-represented in the sample as a whole.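 Plates (96-well) were seeded with cells, treated with compound at one concentration, and incubated for 48 hours before percent growth was determined.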 Activity calls are given as the source filed them. The calls were made as follows: active = growth percent below 10; inactive = the rest. *1 amine or outer side, *2 acyl side, *3 side chain or, on linkers, in order; H or OH if unused. Where a SMILES comes first, the peptide text is derived from it. Bridges are numbered along the chain shown (N, C = ends). Roman numbers before positions name the chains, in order. [ ]: non-standard residue; d: D form. ξ: configuration not given here. Actinocin(1to9) = Cc1c2oc3c(C)ccc(C(=O)[*:2])c3nc-2c(C(=O)[*:1])c(N)c1=O; NMeV = CN[CH](C(=O)O)C(C)C; ξD = NC(CC(=O)O)C(=O)O; Sar = CNCC(=O)O

Each molecule was assayed on NCI-H322M lung (assay: NCI-60 one-dose screen, 48 h (100 = growth as untreated, 0 = no growth, -100 = all killed)). Conditions: 10 µM unless noted.
For `CCC(C)C1NC(=O)C(NC(=O)c2c3nc4c(C(=O)NC5C(=O)NC(C(C)CC)C(=O)N6CCCC6C(=O)N(C)CC(=O)N(C)C(C(C)C)C(=O)OC5C)ccc(C)c4oc-3c(C)c(=O)c2N)C(C)OC(=O)C(C(C)C)N(C)C(=O)CN(C)C(=O)C2CCCN2C1=O` (configuration not stated) (I: TIP[Sar][NMeV] / II: TIP[Sar][NMeV]; ester I:1-I:C, II:1-II:C; linker I:N-II:N via Actinocin(1to9); configuration not given here), the growth was -2.5% (active).
In the case of `O=C(c1ccccc1)N(CCCl)C(=O)N(CCCl)C(=O)c1ccccc1`, the growth is reported as 90.2% (inactive).
With `OC(CSc1ccccc1)CN1CCN(c2ccc(Cl)cc2)CC1` (configuration not stated) the growth was 110% (inactive).
For `CCCOS(=O)(=O)c1ccccc1`, the growth was 102% (inactive).
In the case of `O=C(c1ccccc1)C(Br)[N+](=O)[O-]` (configuration not stated), the growth is reported as 101% (inactive).
For `CCCCCCCCC(=O)OCCCC(CCC(CCC1CCCO1)OC(=O)CCCCCCCC)OC(=O)CCCCCCCC` (configuration not stated), the growth was 102% (inactive).
`O=C(CCl)N(c1ccccc1)c1ccccc1` was tested, and the growth was 95% (inactive).
`NC(=S)N/N=C/c1ncccc1O` was tested, and the growth was 40.2% (inactive).
With `COc1c(C)c2c(c(O)c1C/C=C(\C)CCC(=O)O)C(=O)OC2` the growth was 38.3% (inactive).
In the case of `CC1=CC(=O)C=CC1(C)C(Cl)(Cl)Cl` (configuration not stated), the growth is reported as 102% (inactive).
For `O=C1c2ccccc2C(=O)c2c(O)c(Cl)cc(O)c21`, the growth was 111% (inactive).
`Cc1oc2c(C)c3oc(=O)cc(C)c3cc2c1CCl` was tested, and the growth was 75.9% (inactive).
With `Oc1c(C(Nc2ccccc2)c2ccccc2)ccc2cccnc12` (configuration not stated) the growth was 46.4% (inactive).
With `O=C(/C=C/C(Cl)(Cl)Cl)Nc1ccc(Cl)cc1` the growth was 126% (inactive).
For `N#CC(=C1SCS1)[N+](=O)[O-]`, the growth was 70.7% (inactive).
With `Cc1cc(N/N=C/c2ccccn2)nc2ccccc12` the growth was 7.17% (active).
With `CCCCCCN(CCCCCC)CCCNc1nccc2ccccc12` the growth was 28.7% (inactive).
For `COC(=O)[C@]1(C)CCC[C@]2(C)c3ccc(C(C)C)cc3C(=O)[C@@H](Br)[C@@H]12`, the growth was 118% (inactive).
`CCOC(=O)NC(/C=C/c1ccccc1)NC(=O)OCC` was tested, and the growth was 104% (inactive).
In the case of `NCC(=O)NC(CC(=O)O)C(=O)O` (configuration not stated) (H-Gly-[ξD]-OH), the growth is reported as 104% (inactive).
With `Nc1nc2ncc(CNc3ccc(C(=O)NC(CCC(=O)NC(CCC(=O)NC(CCC(=O)NC(CCC(=O)NC(CCC(=O)O)C(=O)O)C(=O)O)C(=O)O)C(=O)O)C(=O)O)cc3)nc2c(=O)[nH]1` (configuration not stated) the growth was 97.5% (inactive).
For `O=C(Cc1nc2cc(Cl)c(Cl)cc2nc1CC(=O)c1ccccc1)c1ccccc1`, the growth was 80.9% (inactive).
With `Cn1c(-c2ccccc2)c(/C=C/C2=[N+](C)c3ccccc3C2(C)C)c2ccccc21` the growth was 50.3% (inactive).
With `NC(=Nc1nc(-c2ccccn2)cc2ccccc12)c1ccccn1` the growth was 21.6% (inactive).
With `CC(C)(C)c1ccc(O)c(-c2ccccc2)c1` the growth was 104% (inactive).
`CCOC(=O)C1=NN(c2ccccc2)C(=O)/C1=C\N1C(=O)/C(=C/c2cccc(O)c2)SC1=S` was tested, and the growth was 98.9% (inactive).
With `CCN(CC)CCNc1ccc([N+](=O)[O-])c2sc3ccccc3c(=O)c12` the growth was 14.2% (inactive).
For `NCCCN(CCCN)CCCNCc1c2ccccc2c(CNCCCN(CCCN)CCCN)c2ccccc12`, the growth was 84.4% (inactive).
With `CCOC(=O)/C(=C\c1ccc2ccccc2c1)P(=O)(OCC)OCC` the growth was 70% (inactive).
`Cc1cc2nc(CC(=O)c3ccncc3)c(=O)[nH]c2cc1C` was tested, and the growth was 95.9% (inactive).
`Oc1c(Cl)cc(Cl)cc1C=NCC1CCC(CN=Cc2cc(Cl)cc(Cl)c2O)CC1` (configuration not stated) was tested, and the growth was 75.5% (inactive).
In the case of `CN1CCC(CN2c3ccccc3Sc3ccccc32)C1` (configuration not stated), the growth is reported as 86.3% (inactive).
For `CC1(C)OC2C(COC(c3ccccc3)(c3ccccc3)c3ccccc3)OC(c3c[nH]c4c(N)ncnc34)C2O1` (configuration not stated), the growth was 71.3% (inactive).
In the case of `O=[N+]([O-])c1ccc(Oc2ccccc2Cl)c([N+](=O)[O-])c1`, the growth is reported as 97.8% (inactive).
For `Cc1cc(Br)c2nsnc2c1[N+](=O)[O-]`, the growth was 88.2% (inactive).
In the case of `Cc1cccc2c(N)c3ccccc3nc12`, the growth is reported as -2.56% (active).
For `O=C(/C(Cl)=N/O)c1ccc(-c2ccccc2)cc1`, the growth was 94.3% (inactive).
